# In the library only some 0.9% were active in any assay of this set; here they are far more common.
# PPARg SRC-2 ag = PPARgamma-driven SRC-2 recruitment agonism; P37231; activation, % at 8 µM; PPARgamma LBD-SRC-2 recruitment, biochemical; AID 1032; 0.34% of 200,000 active; in the data active = activation above about 22%
# TR-FRET SRC-2 ct = flags TR-FRET format artefacts in PPARgamma SRC-2 recruitment agonist screen. TR-FRET artefact counter-screen; active compounds read high. TR-FRET ratio at 8 µM. 0.4% of 200,000 active. AID 1049
# SRC1 TRFRET art = counter-screen for PPARgamma SRC-1 recruitment agonists: TR-FRET artefact. TR-FRET detection artefact counter-screen, emission ratio; active compounds read high. TR-FRET ratio at 8 µM. 0.34% of 99,000 active. AID 1051; in the data active = TR-FRET ratio above about 2300
# PPARg SRC3 recr = PPARgamma-driven SRC-3 recruitment agonism. activation, % at 8 µM. AID 731. 0.26% of 200,000 active. biochemical PPARgamma/SRC-3 coactivator recruitment assay. P37231; in the data active = activation above about 23%
# SRC3 TRFRET art = flags TR-FRET format artefacts in PPARgamma SRC-3 recruitment agonist screen. TR-FRET artefact counter-screen, PPARgamma/SRC-3 format; active compounds read high. TR-FRET ratio at 8 µM. 0.39% of 99,000 active
# PPARg SRC1 recr = agonists of human PPARgamma SRC-1 coactivator recruitment; P37231; PPARgamma-SRC-1 coactivator recruitment biochemical assay; activation, % at 8 µM; 0.41% of 200,000 active; AID 631; in the data active = activation above about 19%
# PPARg SRC2 conf = human PPARgamma SRC-2 recruitment agonism, confirmation; shares compounds with PPARg SRC3 recr; biochemical SRC-2 recruitment by PPARgamma; activation, % at 8 µM; 52% of 790 active; AID 1297; in the data active = activation above about 22%
# PPARg SRC1 ag = human PPARgamma SRC-1 recruitment agonism, confirmation; shares compounds with PPARg SRC3 recr; PPARgamma–SRC-1 coactivator recruitment biochemical assay; activation, % at 8 µM; 43% of 790 active; in the data active = activation above about 20%
# PPARg SRC3 ag = confirmation of agonists of SRC-3 recruitment by human PPARgamma; 29% of 790 active; shares compounds with PPARg SRC3 recr; activation, % at 8 µM; AID 1301; biochemical PPARgamma-SRC-3 coactivator recruitment, agonist mode; in the data active = activation above about 24%
# A number is an active result; – = inactive; · = not tested or not shown. Cut-off read from the data, not from the text of the source, unless noted: active = TR-FRET ratio above about 2000; inactive = the rest.
SMILES,PPARg SRC-2 ag,TR-FRET SRC-2 ct,SRC1 TRFRET art,PPARg SRC3 recr,SRC3 TRFRET art,PPARg SRC1 recr,PPARg SRC2 conf,PPARg SRC1 ag,PPARg SRC3 ag
COc1ccc(-c2cc(-c3ccccc3)nc(SCC(=O)Nc3ncc(C)s3)c2C#N)cc1,–,–,–,–,–,–,·,·,·
COc1ccc(-c2oc3ncn4nc(Cc5ccccc5)nc4c3c2-c2ccc(OC)cc2)cc1,69.1,4122,·,–,·,83.5,–,–,–
CCOc1ccccc1-c1c2cc(O)c(=O)cc-2oc2cc(O)c(O)cc12,–,–,–,–,–,–,·,·,·
CCOC(=O)c1ccc(NCCOC)c([N+](=O)[O-])c1,–,–,–,–,–,–,·,·,·
COc1ccc2[nH]cc(CCNC(=O)C3CCCO3)c2c1 (stereo not drawn),–,–,–,–,–,–,·,·,·
Cc1cccc(CSc2nc(N)c(C#N)c(-c3cccs3)c2C#N)c1,22.8,–,·,–,·,–,–,–,–
Clc1cccc(-c2ccc(C=Nc3ccc(N4CCOCC4)cc3)o2)c1Cl,27,2206,2633,–,–,24,36,29,–
C/C(CC(=O)NC(C)(C)C)=N\NC(N)=S,–,–,–,–,–,21,–,–,–
CCCCCc1cc(O)c2c(C)cc(=O)oc2c1,–,–,·,–,·,18.9,–,–,–
O=C(c1cc2c(s1)-c1ccccc1OC2)N1CCN(c2ccccc2)CC1,–,2061,·,–,·,19.4,–,–,–
O=C(c1cc2c(s1)-c1ccccc1OC2)N1CCN(c2ccccn2)CC1,22.2,2008,·,30.3,·,30.4,33.7,29.5,–
Cc1cccc(N2CCN(C(=O)C3CCN(c4nnc(-n5cccc5)s4)CC3)CC2C)c1 (stereo not drawn),–,–,–,–,–,–,·,·,·
COc1c(C)cccc1C(=O)NC(=S)Nc1cccc2nsnc12,30,2472,2682,36,2881,39,90,71,60
CN(C)/C=C/c1oc2ccc(O)cc2c1[N+](=O)[O-],24.0,–,–,–,–,–,–,–,–
Nc1c(C(=O)Nc2ccc(F)cc2)sc2nc(-c3ccco3)ccc12,–,–,·,–,·,–,·,·,·
Fc1ccccc1-c1nc(NCc2ccco2)c2ccccc2n1,–,–,–,–,–,–,·,·,·
O=C(CSc1c2c(nc3cc(Cl)ccc13)CCCC2)NCc1ccco1,26,2007,·,–,·,–,29,21,–
Fc1ccc2nc(N3CCOCC3)sc2c1,–,–,–,–,–,–,·,·,·
CCC(Sc1ccc(Cl)cc1)C(=O)Nc1nnc(-c2cccc([N+](=O)[O-])c2)s1 (stereo not drawn),–,–,–,–,–,–,·,·,·
CC(Sc1cnc2ccccc2n1)C(=O)O (stereo not drawn),26,–,·,–,·,–,–,–,–
Cn1c(=O)cc(SCC(=O)NCc2cccnc2)c2ccccc21,22.4,–,·,38.4,·,28.1,23.9,–,–
CN(C)c1ccc(/C=C/C=C2/SC(=S)N(c3ccccc3)C2=O)cc1,–,–,·,–,·,19.8,30.2,21.3,–
CCC1CCCCN1C(=O)CSc1nnc(-c2ccc(OC)cc2)o1 (stereo not drawn),–,–,·,–,·,–,·,·,·
COc1ccc(S(=O)(=O)N2CCCN(CCC(=O)Nc3cccc(C(F)(F)F)c3)CC2)cc1,–,–,·,–,·,–,·,·,·
O=C(Nc1ccc(-c2nnc3n2CCCCC3)cc1)c1ccco1,–,–,–,–,–,–,·,·,·
COc1ccc2c(c1)OC13CCN(C)CC1C2C(C(=O)c1ccc(F)cc1)C(=O)N3 (stereo not drawn),–,–,–,–,–,–,·,·,·
C=CCNC(=S)N/N=C/c1ccc(C)cc1C,–,–,–,–,–,–,·,·,·
CCc1cc2c(=O)n(-c3ccccc3)c(=S)[nH]c2s1,37,2026,·,41,·,27,31,25,–
O=C(C1=C(O)C(=O)N(Cc2ccco2)C1c1cccnc1)c1cc2ccccc2o1 (stereo not drawn),33.9,2097,·,50.3,·,32.9,–,–,–
